# Data reported in PubChem BioAssay AID743147 (Broad Institute, 2013).
# Activity calls are given as the source filed them.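 How the source made its calls: active means ATP luminescence loss from cell killing, with fitted half-maximal dose at or below the top valid tested dose; inconclusive means flat curve with partial loss of 30 to 70%, or poor fit; inactive means the rest.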
# Assay: viability loss in HEK293T cells – cell-based, CellTiter-Glo luminescence, dry powder, set 5, cytotoxicity control, dose response (AID 743147)
# Conditions: CellTiter-Glo ATP luminescence, 72 h; series mostly up to 26 µM
row,Structure (SMILES),outcome
1,CC(=O)Nc1ccc(C2=NNC(=O)C[C@H]2C)cc1[N+](=O)[O-],inactive
2,CCN1N=C(c2ccc(N(CC)CC)cc2)[C@H](C)CC1=O,inactive
3,C[C@@H]1CC(=O)NN=C1c1ccc(-c2cncnc2)cc1,inactive
4,O=C1CN2Cc3c(ccc(Cl)c3Cl)N=C2N1,inactive
5,C[C@@H]1CC(=O)NN=C1c1ccc(Cl)cc1,inactive
6,C[C@@H]1CC(=O)NN=C1c1ccc(N2CCOCC2)c(F)c1,inactive
7,COc1cc2c(cc1OC)-c1cc(=Nc3c(C)cc(C)cc3C)n(C)c(=O)n1CC2,inactive
8,C[C@@H]1CC(=O)NN=C1c1ccc(N2CCOCC2)cc1,inactive
9,CCN(CC)c1ccc(C2=NNC(=O)CC2C)cc1[N+](=O)[O-] (stereo not drawn),inactive
10,C[C@@H]1CC(=O)NN=C1c1ccc(F)c(F)c1,inactive
11,Cn1c(NC(=O)c2ccccc2)nc2ccccc21,inactive
12,C[C@H]1CC(=O)NN=C1c1ccc(N2CCOCC2)c(F)c1,inactive
13,C[C@@H]1CC(=O)NN=C1c1ccc(C2CCCCC2)cc1,inactive
